# Bioassay records as filed in PubChem.
# CYP2C19 act – cytochrome P450 2C19 (human) activation. P33261. recombinant CYP2C19, luciferin-H EGE luminescence; hits give high values; 0 = fully inhibited enzyme, 1 = untreated enzyme. activation factor at 5 µM. 96,000 tested, under 10 active;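 active means activation factor of at least 2 at 5 µM in the primary screen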
# CYP2C9 inhib – inhibitors of human CYP2C9. 20% of 96,000 active. inhibition, % at 5 µM. AID 777. CYP2C9 Supersomes, luciferin-H conversion, luminescence. P11712;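 active means blocking of liver enzyme CYP2C9 beyond about 50% at 5 µM, limit read from the data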
# Target sequence (P11712 whole entry, looked up): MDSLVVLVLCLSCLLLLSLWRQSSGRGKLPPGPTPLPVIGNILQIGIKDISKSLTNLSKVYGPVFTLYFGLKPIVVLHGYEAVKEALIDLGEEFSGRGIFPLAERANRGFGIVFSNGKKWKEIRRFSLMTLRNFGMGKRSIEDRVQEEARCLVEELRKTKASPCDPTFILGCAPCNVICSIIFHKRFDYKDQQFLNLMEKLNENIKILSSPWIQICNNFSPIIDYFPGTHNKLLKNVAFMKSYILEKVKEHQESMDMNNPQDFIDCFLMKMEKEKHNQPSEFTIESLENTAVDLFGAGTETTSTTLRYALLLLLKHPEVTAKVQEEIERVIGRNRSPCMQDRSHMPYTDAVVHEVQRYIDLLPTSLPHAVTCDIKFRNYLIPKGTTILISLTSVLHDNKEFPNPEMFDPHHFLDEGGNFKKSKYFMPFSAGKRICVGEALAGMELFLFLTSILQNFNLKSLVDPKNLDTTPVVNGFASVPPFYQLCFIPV
# CYP2C19 inhib – human CYP2C19 inhibition | inhibition, % at 5 µM | CYP2C19 Supersomes, luciferin-H EGE luminescence, 30 min | 21% of 96,000 active | AID 778;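 active means CYP2C19 inhibition above a set limit at 5 µM in the primary screen, cut at about 50% in these data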
# CD11b adhes inh – CD11b/CD18-fibrinogen binding inhibition | P05107+P11215 | K562 CD11b/CD18 adhesion to fibrinogen, ATPlite luminescence; Mn2+ added to activate the integrin | inhibition, % at 10 µM | 0.54% of 93,000 active | AID 1497;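 active means primary inhibition of 50% or more at 10 µM, then 40% or more on retest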
# Mac1 fbg enh – enhancers of human CD11b/CD18 binding to fibrinogen; K562 CD11b/CD18 adhesion to fibrinogen, ATPlite luminescence; activation, % at 10 µM; 0.07% of 93,000 active; AID 1499;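 active means 10 µM primary screen giving 50% or more activity, confirmed by 40% or more on retest at that dose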
# CYP2C9 activ – activators of human CYP2C9; recombinant CYP2C9, luciferin-H conversion, luminescence; hits give high values; factor 1 = untreated enzyme, 0 = blocked; activation factor at 5 µM; 1.4% of 96,000 active;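 active means activation factor of 2 or more for CYP2C9 at a 5 µM dose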
# Hits are given with their value; . = inactive; / = not tested or not shown. The list is not random: actives were taken first. Their share in the collection is about 28%.
SMILES,CYP2C19 act,CYP2C9 inhib,CYP2C19 inhib,CD11b adhes inh,Mac1 fbg enh,CYP2C9 activ
CNC(=O)C(C)NS(=O)(=O)c1ccc(F)cc1 (stereo unspecified),.,.,81,.,.,.
CS(=O)(=O)N(Cc1ccc(C(=O)NCCSCc2ccco2)cc1)c1ccccc1,.,84.9,55.2,.,.,.
COC(=O)c1cccc(N(C(=O)c2cnccn2)C(C(=O)NC2CCCCC2)c2cn(C)nc2C)c1 (stereo unspecified),.,.,.,.,.,.
Cc1ccc(N(C(C)C(=O)Nc2ccc(S(=O)(=O)N3CCOCC3)cc2)S(C)(=O)=O)cc1 (stereo unspecified),.,.,.,.,.,.
N=c1ccn(Cc2ccc(Cl)cc2Cl)cc1,.,.,.,.,.,.
CC(NC(=O)c1ccc(-c2cc(C(F)(F)F)ccc2Cl)o1)c1ccccc1 (stereo unspecified),.,.,.,.,.,.
COc1ccc(/C=C/C(=O)NCc2cn(C)nc2C)cc1COc1ccc(Br)cc1,.,60,67,/,/,.
Cc1cccc(NC(=O)N(Cc2nc3ccccc3c(=O)[nH]2)C2CCCC2)c1,.,/,.,/,/,/
Cc1cc(C)nc(N(C#N)CN2C(=O)c3ccccc3S2(=O)=O)n1,.,.,.,.,.,.
c1ccc(-c2nnc3ccc(N4CCCC4)nn23)cc1,.,.,.,.,.,.
Nc1cc(-c2cccc([N+](=O)[O-])c2)[nH]n1,/,/,/,.,.,/
Cc1ccc(/C=C/c2nnc(-c3ccc(C)cc3)o2)cc1,.,.,.,/,/,.
O=C(CSc1ncccc1-c1nc2ccccc2[nH]1)N1CCN(c2ccccc2F)CC1,.,.,.,.,.,.
O=C(c1cc2ccccc2oc1=O)N(Cc1ccccc1)C1CCS(=O)(=O)C1 (stereo unspecified),.,.,.,/,/,.
COC(=O)c1c(NC(=O)c2ccco2)sc(C(=O)N2CCCC2)c1C,.,61,.,.,.,.
CCOC(=O)N1CCN(C(=O)c2cc3sccc3n2C)CC1,.,.,86,.,.,.
O=C(CCCn1c(=O)c2ccccc2n(CC(=O)NCc2ccco2)c1=O)NCc1ccco1,.,.,.,.,.,.
COCCSc1nnc(NS(=O)(=O)Cc2ccccc2)s1,.,68.5,.,.,.,.
FC(F)(F)c1cccc(NC(=S)N2CCN(c3cccc(C(F)(F)F)c3)CC2)c1,.,.,.,.,.,.
CCOc1cc(CNc2ccc(Br)cc2)cc(Br)c1OCC(=O)NC(C)(C)C,.,89,.,.,.,.
CCn1cc(Br)c(C(=O)N(C)Cc2ccccc2)n1,.,.,92,.,.,.
CC(=O)N1CCN=C1SCc1cccc(C(F)(F)F)c1,.,.,.,.,.,.
O=C(CN(C1CCCCC1)S(=O)(=O)c1ccc(Cl)cc1)NCc1ccncc1,.,82,94,.,.,.
COc1cc(/C=C(\C#N)C(=O)c2c(C)[nH]c3ccccc23)cc(OC)c1OC,/,/,/,.,.,/
CCCC/C(O)=C1\C(=O)CC(C)(C)CC1=Nc1ccc(OC)cc1,.,.,57,.,.,.
SMILES,CYP2C19 act,CYP2C9 inhib,CYP2C19 inhib,CD11b adhes inh,Mac1 fbg enh,CYP2C9 activ
O=C1c2ccccc2C(=O)N1CCSC(=S)N1CCOCC1,.,.,55,.,.,.
Cc1ccc(-c2nnc(SCC#CCOC(=O)c3ccco3)o2)cc1,.,89.1,88.8,.,.,.
Cn1c(-c2ccc(C=O)s2)nc2c3ccccc3c3ccccc3c21,.,.,.,.,.,.
O=C(N1CCOCC1)N(Cc1ccco1)CC1CCCO1 (stereo unspecified),.,.,.,.,.,.
O=S(=O)(c1ccc2ccccc2c1)N1CCCOC1,.,.,.,.,.,3.5
c1ccc(SCCc2ccncc2)cc1,.,81,95,/,/,.
CCOC(=O)C1=C(Nc2ccc(C)cc2)CC(C)(O)C(C(=O)OCC)C1c1ccccc1 (stereo unspecified),.,.,.,/,/,.
COCCNC(=O)CN(C(=O)CCC(=O)Nc1cc(C)on1)c1cccc(C)c1C,.,.,57,.,.,.
CSCCC(NC(=O)c1ccc(C)o1)C(=O)O (stereo unspecified),.,.,.,.,.,.
CCOC(=O)c1[nH]c(C)c(C(=O)c2cc(F)ccc2F)c1C,.,93.0,95.0,.,.,.
N/C(Cc1ccc(Cl)cc1Cl)=N\OC(=O)c1cccs1,.,.,54,.,.,.
COc1ccccc1N1CCN(C(c2ccccc2Cl)c2nnnn2C(C)(C)C)CC1 (stereo unspecified),.,.,.,.,.,.
COc1ccc(C)cc1NC(=O)C(=O)NNC(=O)c1ccco1,.,.,.,.,.,.
CCOc1ccc(NC(=O)CN2CCN(S(=O)(=O)c3ccc(Cl)cc3)CC2)cc1,.,.,80.1,/,/,.
O=C1CCCC2=C1C1(CCCC1)N=C(Nc1nc3ccccc3s1)N2,.,.,.,.,.,.
COC(=O)C1=C(CSc2nc3ccccc3o2)NC(=O)NC1c1cc(C)ccc1C (stereo unspecified),.,78,77,.,.,.
Cc1ccc(CN(c2ccc(C(=O)NCc3cccnc3)cc2)S(C)(=O)=O)cc1,.,93.5,93.4,.,.,.
O=C(Nc1cccc2cccnc12)c1ccc(Br)o1,.,.,.,.,.,2.2
CCN(CC)C(=O)c1sc(NC(=O)Cc2cccs2)c(C#N)c1C,.,.,.,.,.,.
COC(=O)c1ccc(CSc2nc3ccccc3c(=O)n2Cc2ccco2)o1,.,100,97,.,.,.
COc1cccc2cc(C(=O)N3CCC(C)CC3)c(=O)oc12,.,.,.,.,.,2.9
Cc1cc(C(=O)NC2CCCc3ccccc32)no1 (stereo unspecified),.,.,.,.,.,.
CN1C(=O)C2(C(C#N)=C(N)Oc3n[nH]c(-c4ccc(Cl)cc4)c32)c2ccccc21 (stereo unspecified),.,.,.,.,.,.
O=C(Nc1cccc(-c2cnc3ccccc3n2)c1)c1cccc(NC(=O)c2ccco2)c1,.,75.4,69.3,.,.,.
COc1ccc(-c2noc(Cc3ccccc3OC)n2)cc1,.,.,.,.,.,.
C=C(C)c1nc(N)nc(N)n1,.,.,.,.,.,.
CN(C)c1ccc(/C=N/NC(=O)CN(c2ccccc2Cl)S(C)(=O)=O)cc1Br,.,.,.,/,/,.
